This is part of a sample that, as a whole, favours compounds with a hit. Of some 83,000 tested, about 20% had one in any assay.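 Activity criterion: percent growth below 10, measured after cells in 96-well plates were exposed to a single compound concentration for 48 hours.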 Unmarked numbers belong to inactive results. The source made the active and inactive calls.
Test system: MDA-MB-468 breast
Assay: NCI-60 one-dose screen, 48 h (100 = growth as untreated, 0 = no growth, -100 = all killed)
Details: 10 µM unless noted

SMILES	growth
CC[C@H](C)[C@H](NC(=O)[C@H]1CCCCN1C)C(=O)N(C)[C@H](CCc1nc(C(=O)N[C@@H](Cc2ccccc2)C[C@H](C)C(=O)O)cs1)C(C)C	36.1%
Cc1cc2c(cc1-c1ccnc(/C=C/C(=O)O)c1)C(C)(C)CCC2(C)C	97.1%
C=C1[C@@H](C)[C@H]2[C@H](Cc3ccccc3)NC(=O)[C@]23[C@@H](O)/C=C/[C@@](C)(O)C(=O)[C@@H](C)C/C=C/[C@H]3[C@@H]1O	-39% (active)
CNC(=O)O/N=C(\SC)C(=O)N(C)C	116%
CC1(C)CN1P(=O)(N1CC1(C)C)N1CC1(C)C (centres undefined)	106%
CC1(C)C=Cc2c(ccc3c2[N+]([O-])=C2C3=C[C@@]34NC(=O)[C@]5(CCCN5C3=O)C[C@@H]4C2(C)C)O1	8.16% (active)
CC[C@H](C)[C@H](NC(=O)c1nccn1C)C(=O)N(C)[C@H](C[C@@H](OC(C)=O)c1nc(C(=O)N[C@@H](Cc2ccccc2)C[C@H](C)C(=O)OC)cs1)C(C)C	25.7%
COC(=O)C[Se]C(=O)c1ccccc1OC(C)=O	34.8%
Cc1cc(NC(=O)NCCOc2ccc(N3C(N)=NC(N)=NC3(C)C)cc2Cl)ccc1S(=O)(=O)F	29%
C=CC1CN2CCC1CC2C(O)c1ccnc2ccccc12 (centres undefined)	107%
CC[C@H](C)[C@H](NC(=O)[C@H]1CCCCN1C)C(=O)N(C)[C@H](C[C@@H](OC(C)=O)c1nc(C(=O)N[C@@H](Cc2ccccc2)C[C@H](C)C(=O)O)cs1)C(C)C	-6.41% (active)
CN1C(=O)C(=Cc2cn(CCCCCCn3c4ccccc4c(=O)c4ccccc43)c3ccccc23)C(=O)N(C)C1=O	81%
C=CC[PH+](c1ccccc1)c1ccccc1.C=CC[PH+](c1ccccc1)c1ccccc1.[Cl][Pt][Cl]	-20.5% (active)
O=C1C=C(N2C3C4CCC(C4)C32)C(=O)C=C1c1ccccc1 (centres undefined)	16.9%
CCC[CH2][Sn]([CH2]CCC)([CH2]CCC)[O]C(=O)c1ccc(Cl)cc1Cl	-80.7% (active)
Nc1ccc(-c2nc3cc(F)ccc3[se]2)cc1F	-21% (active)
Clc1ccc(COC(Cn2ccnc2)c2ccc(Cl)cc2Cl)cc1 (centres undefined)	39.7%

SMILES	growth
CN=C(NN)NN	112%
CN1CC(CNC(=O)OCc2ccccc2)CC2c3cccc4c3c(cn4C)CC21 (centres undefined)	-42.6% (active)
O=C1NC(=O)C(=C/C=C/c2ccccc2)C(=O)N1	44.2%
NC(N)=N/N=C\c1c[nH]c2ccc(Br)cc12	-6.01% (active)
C[C@@H]1C[C@@]2(C)[C@@H](CC[C@@H]3[C@@H]2CC[C@]2(C)C(=O)CC[C@@H]32)CC1=O	95.4%
COC(=O)[C@@H](C)C[C@H](Cc1ccccc1)NC(=O)c1csc([C@@H](C[C@H](C(C)C)N(C)C(=O)C2(NC(=O)[C@H]3CCCCN3C)CC2)OC(C)=O)n1	-4.03% (active)
C/C(=C\c1ccn(-c2ccc(N)cc2)n1)[C@@H]1C[C@@H]2O[C@]2(C)CCC[C@H](C)[C@H](O)[C@@H](C)C(=O)C(C)(C)[C@@H](O)CC(=O)O1	13.9%
COC(=O)C1CCC(NC(=O)c2csc([C@@H](C[C@H](C(C)C)N(C)C(=O)[C@@H](NC(=O)[C@H]3CCCCN3C)C(C)C)OC(C)=O)n2)CC1 (some centres undefined)	27.9%
Cc1cc(N(CCCl)CCCl)ccc1C=Nc1ccc(-c2csc(-c3ccccc3)n2)cc1	3.69% (active)
O=C1NC(=S)NC(=O)C1=Cc1ccccc1	117%
Nc1ncnc2n[nH]nc12	51.6%
c1ccc(COc2ccc3[nH]cc(CCN(Cc4ccccc4)Cc4ccccc4)c3c2)cc1	87.9%
COc1ccc(/C=C\c2cc(OC)c(OC)c(OC)c2)cc1OCC(=O)Nc1nc2ccc(F)cc2s1	37.3%
CCC1CN1P(=O)(OCCOC)N1CC1CC (centres undefined)	110%
CC(=O)O[C@H](C[C@H](C(C)C)N(C)C(=O)[C@@H](NC(=O)[C@H]1CCCCN1C)C(C)C)c1nc(C(=O)NC2CCC(C(=O)O)CC2)cs1 (some centres undefined)	29.6%
CCC(=O)C(CC(C)[N+](C)(C)C)(c1ccccc1)c1ccccc1 (centres undefined)	85.5%
COC(=O)[C@@]1(C)CC[C@]2(C)CC[C@]3(C)C4=CC=C5C(=CC(=O)C(O)=C5C)[C@]4(C)CC[C@@]3(C)[C@@H]2C1	-66.9% (active)

From PubChem BioAssay (NCI)
